The values that follow come from paper PMC7862700, “An all-to-all approach to the identification of sequence-specific readers for epigenetic DNA modifications on cytosine”.

Common to all, as to experiment: DAPPL (digital affinity profiling via proximity ligation, sequencing); 10 mM Tris-HCl pH 7.5, 50 mM NaCl, 1 mM DTT, 4% glycerol, room temperature, 30 min; GST-TFs on glutathione beads, 16-mer random dsDNA library, 0.1% formaldehyde crosslink after washing; high values mean tight binding
Conditions in all cases: protein: recombinant; tags: N-terminal GST; dsDNA, one strand shown

Test [1] addresses T1, FLI1 (Homo sapiens, UniProt Q01543 1-452).
T1 sequence: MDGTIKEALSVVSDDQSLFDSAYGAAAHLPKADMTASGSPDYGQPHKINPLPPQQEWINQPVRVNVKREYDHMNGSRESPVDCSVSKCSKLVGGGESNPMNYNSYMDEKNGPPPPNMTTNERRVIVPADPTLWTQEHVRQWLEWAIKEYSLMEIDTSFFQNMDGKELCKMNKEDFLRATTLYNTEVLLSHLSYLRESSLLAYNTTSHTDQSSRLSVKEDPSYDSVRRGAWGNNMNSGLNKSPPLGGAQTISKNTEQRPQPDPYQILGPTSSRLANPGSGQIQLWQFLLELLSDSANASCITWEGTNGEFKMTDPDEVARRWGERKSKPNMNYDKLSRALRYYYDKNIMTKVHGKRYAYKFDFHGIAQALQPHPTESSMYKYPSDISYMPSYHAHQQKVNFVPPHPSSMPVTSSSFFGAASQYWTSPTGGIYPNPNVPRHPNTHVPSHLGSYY
In outline: (§1)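 Human transcription factors were made in yeast as GST fusions, captured on glutathione beads and barcoded with DNA. With a tag-only sample included, the pool was incubated with 200 nmole of a random double-stranded 16-mer DNA library in Tris/NaCl/DTT/glycerol buffer at room temperature for 30 min, then crosslinked with 0.1% formaldehyde after washing, ligated by proximity, amplified and sequenced. For binding signal, each hexamer's read frequency for a factor is divided by its frequency for the tag-only sample.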

In test [2] the target is T2, ELK1 (Homo sapiens, UniProt P19419 1-428).
T2 sequence: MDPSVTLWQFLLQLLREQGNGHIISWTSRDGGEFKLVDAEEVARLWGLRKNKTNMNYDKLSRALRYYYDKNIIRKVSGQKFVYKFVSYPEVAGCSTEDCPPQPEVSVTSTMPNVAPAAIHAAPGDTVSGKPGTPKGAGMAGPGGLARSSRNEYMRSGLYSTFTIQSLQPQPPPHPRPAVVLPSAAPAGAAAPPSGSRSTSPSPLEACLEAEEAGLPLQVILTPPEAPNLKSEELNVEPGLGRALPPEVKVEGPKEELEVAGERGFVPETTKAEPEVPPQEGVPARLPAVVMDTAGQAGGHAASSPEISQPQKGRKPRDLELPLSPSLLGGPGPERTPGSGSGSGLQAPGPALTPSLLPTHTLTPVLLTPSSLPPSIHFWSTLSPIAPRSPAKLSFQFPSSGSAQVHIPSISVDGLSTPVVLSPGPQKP
The procedure, abridged:
as §1

The target of test [3] is T3, GABPA (Homo sapiens, UniProt Q06546 1-454).
T3 sequence: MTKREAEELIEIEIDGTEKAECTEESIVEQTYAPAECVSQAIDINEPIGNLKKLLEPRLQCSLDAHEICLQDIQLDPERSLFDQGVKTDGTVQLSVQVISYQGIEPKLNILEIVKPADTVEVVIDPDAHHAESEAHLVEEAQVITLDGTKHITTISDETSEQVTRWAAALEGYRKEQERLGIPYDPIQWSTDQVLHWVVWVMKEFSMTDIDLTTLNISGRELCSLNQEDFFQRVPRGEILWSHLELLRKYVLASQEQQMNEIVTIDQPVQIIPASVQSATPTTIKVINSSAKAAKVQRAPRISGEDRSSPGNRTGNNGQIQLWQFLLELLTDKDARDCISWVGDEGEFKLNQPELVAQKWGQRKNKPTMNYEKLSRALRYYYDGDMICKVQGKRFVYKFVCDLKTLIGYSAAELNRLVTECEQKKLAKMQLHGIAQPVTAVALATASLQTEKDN
The procedure, abridged:
as §1

Test [4] addresses T4, ERG (Homo sapiens, UniProt P11308 1-479).
T4 sequence: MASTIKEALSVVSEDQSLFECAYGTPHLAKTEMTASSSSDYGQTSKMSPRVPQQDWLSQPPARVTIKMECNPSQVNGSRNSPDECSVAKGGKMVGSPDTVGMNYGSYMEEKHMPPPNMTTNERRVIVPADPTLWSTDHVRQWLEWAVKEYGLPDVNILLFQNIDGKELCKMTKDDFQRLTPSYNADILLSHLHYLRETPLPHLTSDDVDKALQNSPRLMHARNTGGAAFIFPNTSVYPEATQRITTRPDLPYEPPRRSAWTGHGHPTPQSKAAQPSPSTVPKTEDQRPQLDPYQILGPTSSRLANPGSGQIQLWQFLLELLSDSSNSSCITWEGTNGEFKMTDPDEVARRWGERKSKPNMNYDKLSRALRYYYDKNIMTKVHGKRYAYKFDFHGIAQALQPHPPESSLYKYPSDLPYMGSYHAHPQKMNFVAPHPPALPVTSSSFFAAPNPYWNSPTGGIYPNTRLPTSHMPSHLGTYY
The procedure, abridged: as §1

Test [5] concerns the target ELF1 (Homo sapiens, UniProt P32519 1-619). The procedure, abridged: as §1
The target of test [6] is T5, EHF (Homo sapiens, UniProt Q9NZC4 1-300).
T5 sequence: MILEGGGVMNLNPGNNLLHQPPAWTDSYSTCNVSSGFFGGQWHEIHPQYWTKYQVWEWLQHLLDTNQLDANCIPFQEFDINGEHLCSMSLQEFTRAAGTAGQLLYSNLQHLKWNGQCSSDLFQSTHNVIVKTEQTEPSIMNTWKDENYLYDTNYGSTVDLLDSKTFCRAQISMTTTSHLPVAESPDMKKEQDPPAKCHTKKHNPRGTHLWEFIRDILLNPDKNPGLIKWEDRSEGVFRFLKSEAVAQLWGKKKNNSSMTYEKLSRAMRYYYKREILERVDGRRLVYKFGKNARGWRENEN
In outline: as §1

Test [7] has as its target SPI1 (Homo sapiens, UniProt P17947 1-270). In outline: as §1
Test [8] deals with SPIB (Homo sapiens, UniProt Q01892 1-262). In outline:
as §1

For test [9], the target named is T6, FEV (Homo sapiens, UniProt Q99581 1-238).
T6 sequence: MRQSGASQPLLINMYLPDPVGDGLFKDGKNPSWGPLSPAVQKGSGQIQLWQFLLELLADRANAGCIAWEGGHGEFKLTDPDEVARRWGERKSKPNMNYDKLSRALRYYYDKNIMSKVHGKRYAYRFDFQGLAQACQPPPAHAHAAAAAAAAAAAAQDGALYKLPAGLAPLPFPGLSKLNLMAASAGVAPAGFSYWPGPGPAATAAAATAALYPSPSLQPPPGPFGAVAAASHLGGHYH
The procedure, abridged:
as §1

The target of test [10] is ETV5 (Homo sapiens, UniProt P41161 1-510). In outline:
as §1

In test [11] the target is T7, SPIC (Homo sapiens, UniProt Q8N5J4 1-248).
T7 sequence: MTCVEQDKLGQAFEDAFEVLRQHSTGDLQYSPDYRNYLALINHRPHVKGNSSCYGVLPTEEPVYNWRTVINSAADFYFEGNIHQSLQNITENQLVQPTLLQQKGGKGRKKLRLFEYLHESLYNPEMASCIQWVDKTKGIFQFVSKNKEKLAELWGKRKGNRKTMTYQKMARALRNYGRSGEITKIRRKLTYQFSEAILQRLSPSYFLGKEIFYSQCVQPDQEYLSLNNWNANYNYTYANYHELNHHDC
In outline: as §1

The target in test [12] is ELF4 (Homo sapiens, UniProt Q99607 1-663). In outline:
as §1

Test [13] has as its target T8, ELK4 (Homo sapiens, UniProt P28324-2 1-405).
T8 sequence: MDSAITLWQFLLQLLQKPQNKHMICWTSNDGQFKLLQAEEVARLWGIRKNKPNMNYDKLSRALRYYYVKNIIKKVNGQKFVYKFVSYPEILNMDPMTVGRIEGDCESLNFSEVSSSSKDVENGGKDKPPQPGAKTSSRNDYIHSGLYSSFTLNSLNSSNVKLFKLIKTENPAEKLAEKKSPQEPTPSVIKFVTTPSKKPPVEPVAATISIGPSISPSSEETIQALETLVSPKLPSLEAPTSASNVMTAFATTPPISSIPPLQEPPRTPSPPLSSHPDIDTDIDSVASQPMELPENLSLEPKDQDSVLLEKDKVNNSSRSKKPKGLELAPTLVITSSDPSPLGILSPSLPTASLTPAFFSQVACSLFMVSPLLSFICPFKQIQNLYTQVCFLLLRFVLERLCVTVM
The procedure, abridged: as §1

The target in test [14] is T9, ETV2 (Homo sapiens, UniProt O00321 1-342).
T9 sequence: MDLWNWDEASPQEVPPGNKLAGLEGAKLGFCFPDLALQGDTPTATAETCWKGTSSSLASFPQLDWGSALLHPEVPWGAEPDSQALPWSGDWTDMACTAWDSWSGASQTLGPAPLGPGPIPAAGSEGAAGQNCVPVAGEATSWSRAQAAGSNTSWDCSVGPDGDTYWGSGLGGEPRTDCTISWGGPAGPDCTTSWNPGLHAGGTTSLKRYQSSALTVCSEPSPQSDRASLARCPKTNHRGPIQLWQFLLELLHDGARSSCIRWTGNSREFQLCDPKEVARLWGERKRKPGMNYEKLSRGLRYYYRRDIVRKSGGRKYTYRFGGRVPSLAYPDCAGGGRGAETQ
In outline: as §1

Test [15] addresses ETV1 (Homo sapiens, UniProt P50549 1-477). The procedure, abridged:
as §1

The target of test [16] is T10, ELK3 (Homo sapiens, UniProt P41970 1-407).
T10 sequence: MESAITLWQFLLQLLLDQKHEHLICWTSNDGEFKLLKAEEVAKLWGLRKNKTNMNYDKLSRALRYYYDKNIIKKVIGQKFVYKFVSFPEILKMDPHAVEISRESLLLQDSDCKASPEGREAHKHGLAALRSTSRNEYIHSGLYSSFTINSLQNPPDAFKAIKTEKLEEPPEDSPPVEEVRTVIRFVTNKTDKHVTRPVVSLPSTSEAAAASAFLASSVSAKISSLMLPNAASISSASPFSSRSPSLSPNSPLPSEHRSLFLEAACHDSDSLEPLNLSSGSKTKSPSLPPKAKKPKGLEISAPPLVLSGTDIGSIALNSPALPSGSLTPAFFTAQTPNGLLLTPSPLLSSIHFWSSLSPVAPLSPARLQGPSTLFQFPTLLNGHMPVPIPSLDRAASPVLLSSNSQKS
In outline:
as §1

Chain of ETV5 (P41161 whole entry): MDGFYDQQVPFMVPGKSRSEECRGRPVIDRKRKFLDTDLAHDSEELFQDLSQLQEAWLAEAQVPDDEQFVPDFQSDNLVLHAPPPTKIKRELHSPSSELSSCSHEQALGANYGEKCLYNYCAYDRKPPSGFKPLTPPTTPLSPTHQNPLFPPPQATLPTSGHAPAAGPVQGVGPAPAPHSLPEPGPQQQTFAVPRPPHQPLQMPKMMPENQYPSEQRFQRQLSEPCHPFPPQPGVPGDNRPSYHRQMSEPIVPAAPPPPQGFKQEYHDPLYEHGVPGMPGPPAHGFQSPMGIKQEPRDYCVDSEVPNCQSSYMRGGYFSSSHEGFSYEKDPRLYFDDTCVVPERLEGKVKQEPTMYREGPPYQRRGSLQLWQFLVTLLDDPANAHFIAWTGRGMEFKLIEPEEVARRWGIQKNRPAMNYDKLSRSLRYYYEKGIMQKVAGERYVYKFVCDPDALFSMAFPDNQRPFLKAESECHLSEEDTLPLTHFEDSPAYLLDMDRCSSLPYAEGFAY
Chain of ETV1 (P50549 whole entry): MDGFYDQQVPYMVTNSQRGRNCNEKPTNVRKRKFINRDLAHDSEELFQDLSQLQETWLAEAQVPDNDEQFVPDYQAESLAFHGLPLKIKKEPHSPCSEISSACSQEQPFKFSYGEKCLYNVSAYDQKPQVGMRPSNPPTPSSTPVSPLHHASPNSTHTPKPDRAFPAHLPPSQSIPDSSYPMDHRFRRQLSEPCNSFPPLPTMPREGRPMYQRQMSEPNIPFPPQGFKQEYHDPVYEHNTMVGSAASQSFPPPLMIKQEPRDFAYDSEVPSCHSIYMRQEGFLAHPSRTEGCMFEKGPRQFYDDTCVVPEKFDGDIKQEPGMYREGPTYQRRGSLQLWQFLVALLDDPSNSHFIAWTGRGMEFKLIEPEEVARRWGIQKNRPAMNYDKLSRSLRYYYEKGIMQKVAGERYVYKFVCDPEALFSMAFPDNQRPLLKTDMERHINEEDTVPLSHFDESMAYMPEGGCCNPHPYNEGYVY
Chain of SPIB (Q01892 whole entry): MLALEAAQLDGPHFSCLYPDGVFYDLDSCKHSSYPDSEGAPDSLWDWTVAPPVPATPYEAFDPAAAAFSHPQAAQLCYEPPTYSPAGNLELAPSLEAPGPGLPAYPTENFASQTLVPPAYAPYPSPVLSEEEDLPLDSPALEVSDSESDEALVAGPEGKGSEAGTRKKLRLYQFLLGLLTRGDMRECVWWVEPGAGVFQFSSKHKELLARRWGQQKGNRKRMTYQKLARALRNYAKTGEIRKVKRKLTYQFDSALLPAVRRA
Chain of ELF4 (Q99607 whole entry): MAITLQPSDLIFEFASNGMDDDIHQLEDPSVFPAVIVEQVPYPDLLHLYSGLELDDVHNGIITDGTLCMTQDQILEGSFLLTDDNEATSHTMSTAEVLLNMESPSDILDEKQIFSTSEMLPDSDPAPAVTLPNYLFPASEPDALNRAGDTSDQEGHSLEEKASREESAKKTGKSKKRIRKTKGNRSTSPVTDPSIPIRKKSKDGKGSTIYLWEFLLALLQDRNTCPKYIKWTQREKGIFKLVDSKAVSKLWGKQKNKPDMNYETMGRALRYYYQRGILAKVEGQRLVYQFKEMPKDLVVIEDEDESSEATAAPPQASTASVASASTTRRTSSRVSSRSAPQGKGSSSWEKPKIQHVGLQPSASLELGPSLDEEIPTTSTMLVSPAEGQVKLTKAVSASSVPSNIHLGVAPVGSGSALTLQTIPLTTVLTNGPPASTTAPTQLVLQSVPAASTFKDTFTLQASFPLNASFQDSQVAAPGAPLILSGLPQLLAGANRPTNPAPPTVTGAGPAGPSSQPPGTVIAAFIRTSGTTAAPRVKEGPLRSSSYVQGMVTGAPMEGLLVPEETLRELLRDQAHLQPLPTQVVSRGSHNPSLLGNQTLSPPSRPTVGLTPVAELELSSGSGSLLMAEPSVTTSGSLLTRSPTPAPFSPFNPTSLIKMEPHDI
Chain of ELF1 (P32519 whole entry): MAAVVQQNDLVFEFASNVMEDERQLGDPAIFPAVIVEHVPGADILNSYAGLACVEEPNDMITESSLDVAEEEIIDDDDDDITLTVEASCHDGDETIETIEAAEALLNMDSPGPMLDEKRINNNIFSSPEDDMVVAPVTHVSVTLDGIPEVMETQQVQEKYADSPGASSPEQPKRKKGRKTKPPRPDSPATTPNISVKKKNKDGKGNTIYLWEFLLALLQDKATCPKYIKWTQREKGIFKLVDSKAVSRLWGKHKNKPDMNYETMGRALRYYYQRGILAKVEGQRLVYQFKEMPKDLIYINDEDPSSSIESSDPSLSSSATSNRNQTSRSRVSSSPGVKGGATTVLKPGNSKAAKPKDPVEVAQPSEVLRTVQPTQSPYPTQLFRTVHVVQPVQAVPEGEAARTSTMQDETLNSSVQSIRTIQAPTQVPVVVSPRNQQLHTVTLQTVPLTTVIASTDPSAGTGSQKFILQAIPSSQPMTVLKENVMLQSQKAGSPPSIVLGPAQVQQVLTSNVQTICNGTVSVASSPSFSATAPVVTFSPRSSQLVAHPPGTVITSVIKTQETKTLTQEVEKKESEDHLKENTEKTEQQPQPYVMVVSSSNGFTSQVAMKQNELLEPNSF

For the sequence ACGGCC, the binding signal is 1.1 fold enrichment (6-mer frequency, TF over GST control) in test [1]; 1.13 fold enrichment (6-mer frequency, TF over GST control) in test [2]; 1.12 fold enrichment (6-mer frequency, TF over GST control) in test [3]; 1.09 fold enrichment (6-mer frequency, TF over GST control) in test [4]; 1.09 fold enrichment (6-mer frequency, TF over GST control) in test [5]; 1.09 fold enrichment (6-mer frequency, TF over GST control) in test [6]. Moreover, the binding signal in test [7] is 1.09 fold enrichment (6-mer frequency, TF over GST control); in test [8], 1.26 fold enrichment (6-mer frequency, TF over GST control); in test [9] it was 1.06 fold enrichment (6-mer frequency, TF over GST control); in [10], 1.14 fold enrichment (6-mer frequency, TF over GST control); in test [11] it was 1.03 fold enrichment (6-mer frequency, TF over GST control); in [12] it was 1.15 fold enrichment (6-mer frequency, TF over GST control). Further, the binding signal in [13] was 1.06 fold enrichment (6-mer frequency, TF over GST control); in test [14], 1.01 fold enrichment (6-mer frequency, TF over GST control); in test [15] it was 1.05 fold enrichment (6-mer frequency, TF over GST control).
CGTATG: the binding signal in test [1] was 1.1 fold enrichment (6-mer frequency, TF over GST control); in test [2] it was 1.1 fold enrichment (6-mer frequency, TF over GST control); in [3], 1.08 fold enrichment (6-mer frequency, TF over GST control); in test [4], 1.03 fold enrichment (6-mer frequency, TF over GST control); in [5], 1.1 fold enrichment (6-mer frequency, TF over GST control); in test [6] it was 1.1 fold enrichment (6-mer frequency, TF over GST control). The binding signal in test [7] is 1.07 fold enrichment (6-mer frequency, TF over GST control); in test [8], 1.09 fold enrichment (6-mer frequency, TF over GST control); in test [16], 1.13 fold enrichment (6-mer frequency, TF over GST control); in [10], 1.09 fold enrichment (6-mer frequency, TF over GST control); in test [11], 1.07 fold enrichment (6-mer frequency, TF over GST control); in test [12], 1.04 fold enrichment (6-mer frequency, TF over GST control). Also, the binding signal in test [13] is 1 fold enrichment (6-mer frequency, TF over GST control); in [14], 1.09 fold enrichment (6-mer frequency, TF over GST control); in [15] it was 1.04 fold enrichment (6-mer frequency, TF over GST control).
